Results on 34 compounds are retold here after PubChem BioAssay (Tox21).

Activity calls are given as the source filed them. Where a call stands in place of a potency, no number is given. The call rests on the fitted dose curve; in most records, active means well fitted activation curve with a large enough effect in the repeat runs; inconclusive means weak or mixed curves; inactive means flat fitted curve, though single readings scatter.

The assay is described as follows: A CellTox Green Cytotoxicity Assay to monitor cytotoxicity in HepG2 cells - 0 hour (AID 1224882). Further: nearly all actives have a fitted effect of over 35% in size. The settings on record: CellTox Green fluorescence; series mostly up to 76.8 µM. The method, boiled down: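 Fluorescent DNA-binding dye, 600 HepG2 cells/well, 5 h preincubation then compound in DMSO; same plates read at 0–40 h, 37 C.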
`CCCCCCOc1ccc(N)cc1`: the Potency result is “inactive”. Take `CC1=NN(c2cc(Cl)c(S(=O)(=O)O)cc2Cl)C(=O)C1N=Nc1ccc(S(=O)(=O)O)cc1` (centres undefined): the Potency entry is “inactive”.

On to `CCC1(C)NC(=O)NC1=O` (centres undefined), for which the Potency entry is “inactive”. Same read-out and setting: under `CCCCCCCCCCCCCCCCOP(=O)([O-])OCC[N+](C)(C)C` stands “inactive”.

For `CCCCCCCCc1ccc(S(=O)(=O)O)cc1`, the Potency result is “inactive”. On the same count and under the same terms, under `Oc1ccccc1C=NCc1ccccc1` stands “inactive”.

In the case of `Cc1onc(-c2ccccc2)c1C(=O)Cl`, the Potency entry is “inactive”. The same measure, in the same setting: under `C=CCCCCCCCCO` stands “inactive”; under `Clc1cccc(-c2cc(Cl)cc(Cl)c2)c1`, “inactive”.

For `CCCCOc1cc(C(=O)NCCN(CC)CC)c2ccccc2n1`, the Potency entry was “inactive”. Same read-out and setting: under `CCCCNc1ccc(C(=O)OCCN(CC)CC)cc1` stands “inactive”; under `CC(C)(C)c1cccc(O)c1`, “inactive”; under `COC(=O)/C=C(/C)N`, “inactive”.

In the case of `CC(C)C(=O)OCC(C)(C)C(O)C(C)C` (centres undefined), the Potency result is “inactive”.

Regarding `NCCCN1CCN(CCCN)CC1`, the Potency result was “inactive”. On the same count and under the same terms, under `CC[C@H]1CC[C@H](NCc2cc3c(cc2OC)[C@H]2C[C@H]2C(=O)N3C)[C@H](c2ccccc2)N1` stands “inactive”. Same read-out and setting: then `CCN(CC)CCNC(=O)COc1ccc(Cl)cc1`, with “inactive”; and `COc1ccc2nc(NC(=O)Nc3ccccc3)sc2c1`, with “inactive”; and `CCC(=O)c1ccc2c(c1)N(CCCN(C)C)c1ccccc1S2`, with “inactive”. On to `Cc1cc(NS(=O)(=O)c2ccc(N)cc2)nc(C)n1`, for which the Potency result was “inactive”. In the case of `O=Cc1ccc(O)c(O)c1O`, the Potency entry is “inactive”. Turning to `CN(C)C(=O)NC1(c2ccccc2)CCN(CCC[C@]2(c3ccc(Cl)c(Cl)c3)CCCN(C(=O)c3ccccc3)C2)CC1`, the cytotoxicity is -1.48% [at 15.8 µM] (inactive).

Turning to `CN1CCN(C2=Nc3ccccc3Oc3ccc(Cl)cc32)CC1`, the Potency entry is “inactive”. On the same count and under the same terms, then `CCOc1ccc(NS(=O)(=O)c2ccc(N)cc2)nn1`, with “inactive”; and `CCN(CC)CCOc1ccc(Cc2ccccc2)cc1`, with “inactive”. Still for that read-out and setting: under `CCCN(CCC)C(=O)C(CCC(=O)O)NC(=O)c1ccccc1` (centres undefined) stands “inactive”; under `CCCc1c2oc(C(=O)O)cc(=O)c2cc2c(=O)cc(C(=O)O)n(CC)c12`, “inactive”; under `CN(CCCN1c2ccccc2CCc2ccccc21)CC(=O)c1ccc(Cl)cc1`, “inactive”. On the same count and under the same terms, under `CC1=C2[C@H](/C=C(\C)C(=O)O)CC[C@@H](C)[C@H]2CC1` stands “inactive”.

On to `CC(C)S`, for which the Potency result is “inactive”. Still for that read-out and setting: then `C=CC(C)(O)CC/C=C(\C)CCC=C(C)C` (centres undefined), with “inactive”; and `Nc1ccc(Oc2ccc(N)c(N)c2)cc1`, with “inactive”; and `CCOC(=O)COc1ccc2c(c1)CC(NCC(O)c1cccc(Cl)c1)CC2` (centres undefined), with “inactive”. Same read-out and setting: then `Cc1ccc(C(C)C)cc1O`, with “inactive”.
